Laboratory results as given in PubChem BioAssay (Tox21).
Active and inactive are the calls of the source. A call without a number means that no potency is given here. Unless noted, calls follow the shape of the dose curve; as a rule, active = well fitted curve in the direction sought with a large enough effect in the repeat runs; inconclusive = weak or mixed curves; inactive = no such curve, though single readings can be large; an effect the other way counts as inactive or inconclusive.

Legend:
[1] = qHTS assay to identify small molecule antagonists of the thyroid receptor (TR) signaling pathway - cell viability counter screen (AID 743064); also: nearly all actives have a fitted effect of over 50% in size; also: potency is read from the fitted curve at half-maximal effect
Summary of the method: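 Compounds were tested on GH3.TRE-Luc cells in the presence of T3 at 1 nM final. Following 23.5 h at 37 °C, cell viability was quantified by CellTiter-Fluor.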

[2] = qHTS assay to identify small molecule antagonists of the thyroid receptor (TR) signaling pathway (AID 743065); also: nearly all actives have a fitted effect of over 55% in size; also: potency is read from the fitted curve at half-maximal effect
Summary of the method: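 GH3.TRE-Luc rat pituitary cells carrying two TR response elements driving luciferase were plated for 4 h, given compound plus 1 nM T3 (final), and incubated 23.5 h at 37 C. ONE-Glo luminescence measured reporter inhibition; CellTiter-Fluor fluorescence tracked cytotoxicity.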

[3] = tested on: thyroid hormone receptor (rat, GH3 cells); experiment: qHTS assay to identify small molecule agonists of the thyroid receptor (TR) signaling pathway (AID 743066; calls by dose curve)
[4] = target: Estrogen receptor (Homo sapiens) (UniProt P03372); experiment: qHTS assay to identify small molecule antagonists of the estrogen receptor alpha (ER-alpha) signaling pathway (AID 743069; active = well fitted curve in the direction sought with a large enough effect in the signal ratio in the repeat runs, not every such curve was filed as active; inconclusive = weak or mixed curves, or effect the other way; inactive = no such curve, though single readings can be large or run the other way; the % refers to the signal ratio; also: potency is read from the fitted curve at half-maximal effect)
Summary of the method: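 HEK293 cells stably carrying an ER-alpha-UAS-bla beta-lactamase reporter were pre-cultured overnight in 2% charcoal-stripped FBS medium. Test compounds in DMSO were added together with 17beta-estradiol for 18 hr at 37C. Read-out was fluorescence after 2 hr with LiveBLAzer B/G FRET substrate at room temperature.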

[5] = qHTS assay to identify small molecule antagonists of the estrogen receptor alpha (ER-alpha) signaling pathway - cell viability counter screen (AID 743074; calls by dose curve; also: nearly all actives have a fitted effect of over 45% in size)
[6] = target: Estrogen receptor (Homo sapiens) (UniProt P03372); experiment: qHTS assay to identify small molecule agonists of the estrogen receptor alpha (ER-alpha) signaling pathway using the BG1 cell line (AID 743079); details: BG1Luc4E2 cells, ERE-luciferase agonist, 22 h; activation: at 70.3 µM (top of the series); also: nearly all actives have a fitted effect of over 20% in size; also: potency is read from the fitted curve at half-maximal effect
[7] = qHTS assay to identify small molecule antagonists of the estrogen receptor alpha (ER-alpha) signaling pathway using the BG1 cell line (AID 743080; calls by dose curve;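 also: BG1 cells stimulated with 17beta-estradiol alongside compound; nearly all actives have a fitted effect of over 25% in size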; also: potency is read from the fitted curve at half-maximal effect)
Summary of the method: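 BG1-Luc-4E2 cells (endogenous full-length ER-alpha, stable 4×ERE-luciferase) were starved 5 days in phenol-red-free medium with 10% charcoal-stripped FBS, plated 24 h, then given compound plus 17beta-estradiol for 21.5 h at 37 C; ONE-Glo luminescence read after 30 min.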

[8] = target: Aromatase (Homo sapiens) (UniProt P11511); experiment: qHTS assay to identify aromatase inhibitors (AID 743083); also: nearly all actives have a fitted effect of over 55% in size; also: potency is read from the fitted curve at half-maximal effect
[9] = target: Estrogen receptor (Homo sapiens) (UniProt P03372); experiment: qHTS assay to identify small molecule agonists of the estrogen receptor alpha (ER-alpha) signaling pathway (AID 743075; calls by dose curve; also: potency is read from the fitted curve at half-maximal effect)
[10] = qHTS assay to identify small molecule antagonists of the estrogen receptor alpha (ER-alpha) signaling pathway using the BG1 cell line - cell viability counter screen (AID 743081);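 also: compound given together with 17beta-estradiol as the ER stimulus; nearly all actives have a fitted effect of over 45% in size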; also: potency is read from the fitted curve at half-maximal effect

Aromatase (Homo sapiens), sequence (P11511 whole entry, looked up): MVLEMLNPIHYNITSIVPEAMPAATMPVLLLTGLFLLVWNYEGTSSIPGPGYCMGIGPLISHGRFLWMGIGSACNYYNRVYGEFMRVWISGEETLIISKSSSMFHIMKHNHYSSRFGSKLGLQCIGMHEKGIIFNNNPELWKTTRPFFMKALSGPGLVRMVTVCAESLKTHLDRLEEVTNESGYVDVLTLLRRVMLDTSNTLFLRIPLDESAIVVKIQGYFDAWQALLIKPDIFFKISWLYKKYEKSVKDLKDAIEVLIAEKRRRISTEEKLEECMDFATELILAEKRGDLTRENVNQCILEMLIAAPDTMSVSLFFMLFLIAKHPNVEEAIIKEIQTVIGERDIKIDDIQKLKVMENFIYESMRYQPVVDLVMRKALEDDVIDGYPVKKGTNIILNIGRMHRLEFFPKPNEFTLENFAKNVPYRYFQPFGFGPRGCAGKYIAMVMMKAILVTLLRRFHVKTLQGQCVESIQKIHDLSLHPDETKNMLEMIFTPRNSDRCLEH
Estrogen receptor (Homo sapiens), sequence (P03372 whole entry, looked up): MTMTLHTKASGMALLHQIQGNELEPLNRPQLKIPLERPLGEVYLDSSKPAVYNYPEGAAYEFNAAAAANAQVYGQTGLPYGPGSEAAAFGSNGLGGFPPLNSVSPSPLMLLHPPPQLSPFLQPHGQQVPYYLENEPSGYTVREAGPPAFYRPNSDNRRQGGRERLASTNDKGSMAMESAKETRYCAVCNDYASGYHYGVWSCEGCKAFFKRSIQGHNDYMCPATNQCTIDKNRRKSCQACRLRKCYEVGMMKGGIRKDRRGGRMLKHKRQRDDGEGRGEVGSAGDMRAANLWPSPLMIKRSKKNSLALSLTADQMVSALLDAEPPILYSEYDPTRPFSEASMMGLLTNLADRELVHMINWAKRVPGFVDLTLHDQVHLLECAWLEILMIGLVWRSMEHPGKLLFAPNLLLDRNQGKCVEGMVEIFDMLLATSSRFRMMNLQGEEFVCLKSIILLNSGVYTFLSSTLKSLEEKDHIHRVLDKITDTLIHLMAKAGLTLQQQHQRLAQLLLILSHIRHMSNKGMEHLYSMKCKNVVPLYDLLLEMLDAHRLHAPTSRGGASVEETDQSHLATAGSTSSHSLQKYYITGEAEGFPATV

Structure (SMILES) | Potency [1] | Potency [2] | outcome [3] | Potency [4] | Potency [5] | Potency [6] | Potency [7] | Potency [8] | Potency [9] | Potency [10]
C[C@]1(Cn2ccnn2)[C@H](C(=O)O)N2C(=O)C[C@H]2S1(=O)=O | inactive | inactive | inactive | 2.39 µM [inconclusive] (active) | inactive | inactive | inactive | inactive | – | –
COc1cc(C(=O)NCCCCCC(=O)O)cc(OC)c1OC | inactive | inactive | inactive | – | inactive | inactive | inactive | inactive | inactive | inactive
CCCCN1CCCC1C(=O)Nc1c(C)cc(C)cc1C (stereo not given) | inactive | inactive | inactive | – | inactive | inactive | inactive | inactive | inactive | inactive
C=COCC(C)C | inactive | inactive | inactive | – | inactive | inactive | inactive | inactive | inactive | inactive
N#CCc1ccc(Cl)cc1Cl | inactive | inactive | inactive | – | inactive | inactive | inactive | inactive | inactive | inactive
O[C@@H]1CO[C@H]2[C@@H]1OC[C@@H]2O | inactive | inactive | inactive | – | inactive | inactive | inactive | inactive | inactive | inactive
CCOC(=O)c1ccc(OCCN2C[C@H](O)[C@@H](O)[C@H](O)[C@H]2CO)cc1 | inactive | inactive | inactive | inactive | – | inactive | inactive | inactive | inactive | inactive
CCCCCC[C@@H](O)C/C=C\CCCCCCCC(=O)OCC(O)CO (stereo not given in full) | inactive | inactive | inactive | – | inactive | inactive | inactive | inactive | inactive | inactive
CCC(C)(C)OC | inactive | inactive | inactive | – | inactive | 68.2 µM (active) | inactive | inactive | 54.7 µM [activator] (active) | inactive
CCN(CC)CCNC(=O)COc1ccc(OC)cc1 | inactive | inactive | inactive | – | inactive | 23.7 µM (active) | inactive | inactive | inactive | inactive
C=C(C)C(=O)OCCOCCOC(=O)C(=C)C | inactive | inactive | inactive | – | inactive | inactive | inactive | inactive | inactive | inactive
CCOC(=O)C1=C(C)NC(C)=C(C(=O)OC)C1c1cccc(Cl)c1Cl (stereo not given) | 18.8 µM (active) | 18.8 µM (active) | inactive | – | inactive | inactive | inactive | inactive | 10.7 µM [activator] (active) | inactive
Nc1ccc(N=Nc2ccccc2)c(N)c1 | 53.3 µM (active) | inactive | inactive | inactive | inactive | 0.336 µM (active) | – | inactive | inactive | 26.7 µM (active)
Oc1cc2c(cc1O)[C@H]1c3ccc(O)c(O)c3OC[C@@]1(O)C2 | 61.9 µM (active) | 49.2 µM (active) | inactive | inactive | inactive | – | – | 24.6 µM (active) | inactive | 49.2 µM (active)
C(=C\c1ccccc1)/c1ccccc1 | inactive | inactive | inactive | inactive | inactive | 60.6 µM (active) | – | inactive | inactive | inactive
CC=C(Cl)Cl | inactive | inactive | inactive | inactive | inactive | inactive | inactive | inactive | – | inactive
CCCCCCCCCI | inactive | inactive | inactive | inactive | inactive | – | inactive | inactive | – | inactive
C=C1c2cccc(O)c2C(O)=C2C(=O)[C@]3(O)C(O)=C(C(N)=O)C(=O)[C@@H](N(C)C)[C@@H]3[C@@H](O)[C@H]12 | inactive | inactive | inactive | – | inactive | inactive | inactive | inactive | inactive | inactive
c1ccc(C[n+]2cccc3ccccc32)cc1 | inactive | inactive | inactive | 49 µM [inconclusive] (active) | inactive | – | 61.1 µM (active) | inactive | inactive | –

Structure (SMILES) | Potency [1] | Potency [2] | outcome [3] | Potency [4] | Potency [5] | Potency [6] | Potency [7] | Potency [8] | Potency [9] | Potency [10]
CCn1cc(C(=O)O)c(=O)c2cc(F)c(N3CCNCC3)cc21 | inactive | inactive | inactive | – | inactive | inactive | inactive | inactive | inactive | inactive
CCCC(=O)C(=O)O | inactive | inactive | inactive | – | inactive | inactive | inactive | inactive | inactive | inactive
COc1cc(N)c(Cl)cc1C(=O)NC1CCN(CCCOc2ccc(F)cc2)CC1OC (stereo not given) | 11.4 µM (active) | 11.4 µM (active) | inactive | inactive | inactive | – | inactive | inactive | inactive | –
CC[N+](CC)(CCNC(=O)C(=O)NCC[N+](CC)(CC)Cc1ccccc1Cl)Cc1ccccc1Cl | inactive | inactive | inactive | inactive | inactive | – | inactive | inactive | inactive | inactive
O=C(OC(=O)c1ccccc1)c1ccccc1 | inactive | inactive | inactive | – | inactive | inactive | inactive | inactive | inactive | inactive
Cc1cscn1 | inactive | inactive | inactive | – | inactive | inactive | inactive | inactive | inactive | inactive
O=c1[nH]c2ccc(Cl)cc2o1 | inactive | inactive | inactive | – | inactive | inactive | inactive | inactive | inactive | inactive
CCCCCCCCCCC(=O)O | inactive | inactive | inactive | – | inactive | inactive | inactive | inactive | inactive | inactive
N#[N+]c1ccc2c(S(=O)(=O)[O-])cccc2c1O | inactive | inactive | inactive | – | inactive | – | inactive | inactive | inactive | inactive
CC1(C)[C@@H](OC(=O)CCC(=O)O)CC[C@]2(C)[C@H]3C(=O)C=C4[C@@H]5C[C@@](C)(C(=O)O)CC[C@]5(C)CC[C@@]4(C)[C@]3(C)CC[C@@H]12 | inactive | inactive | inactive | – | inactive | – | – | inactive | – | inactive
NC1[C@H]2CN(c3nc4c(cc3F)c(=O)c(C(=O)O)cn4-c3ccc(F)cc3F)C[C@@H]12 (stereo not given in full) | 26.6 µM (active) | 9.44 µM (active) | inactive | – | inactive | – | 13.3 µM (active) | 0.473 µM (active) | – | inactive
CCCCCCCCN | inactive | inactive | inactive | – | inactive | – | – | inactive | – | inactive
O=C(Nc1cccc2c(=O)cc(-c3nn[nH]n3)oc12)c1ccc(OCCCCc2ccccc2)cc1 | inactive | inactive | inactive | – | inactive | – | – | inactive | – | inactive
O=C(/C=C/c1ccccc1)OCCc1ccccc1 | inactive | inactive | inactive | – | inactive | 4.86 µM (active) | – | inactive | inactive | inactive
CC(C)=CCC1C(=O)N(c2ccccc2)N(c2ccccc2)C1=O | inactive | 21.1 µM (active) | inactive | – | inactive | – | – | inactive | inactive | inactive
CC1=C(CC=O)C(C)(C)CCC1 | inactive | inactive | inactive | – | inactive | – | – | inactive | – | inactive
CC1(C)O[C@@H]2C[C@H]3[C@@H]4C[C@H](F)C5=CC(=O)C=C[C@]5(C)[C@H]4[C@@H](O)C[C@]3(C)[C@]2(C(=O)CO)O1 | inactive | inactive | inactive | – | inactive | inactive | – | inactive | – | inactive
CCOC(=O)OC(C)OC(=O)[C@@H]1N2C(=O)[C@@H](NC(=O)[C@H](N)c3ccccc3)[C@H]2SC1(C)C (stereo not given in full) | inactive | inactive | inactive | – | inactive | – | – | inactive | – | inactive
Nc1cccc2c1CN(C1CCC(=O)NC1=O)C2=O (stereo not given) | inactive | inactive | inactive | – | inactive | inactive | inactive | inactive | inactive | inactive

Structure (SMILES) | Potency [1] | Potency [2] | outcome [3] | Potency [4] | Potency [5] | Potency [6] | Potency [7] | Potency [8] | Potency [9] | Potency [10]
CC(C)C=O | inactive | inactive | inactive | – | inactive | – | – | inactive | – | inactive
CC(=O)Oc1ccc([N+](=O)[O-])cc1CCl | 30.6 µM (active) | inactive | inactive | – | inactive | inactive | – | inactive | inactive | 61.1 µM (active)
CC1CC(OC(=O)C(O)c2ccccc2)CC(C)(C)N1C (stereo not given) | inactive | inactive | inactive | – | inactive | – | – | inactive | – | inactive
NNC(=O)CP(=O)(c1ccccc1)c1ccccc1 | inactive | inactive | inactive | – | inactive | – | – | – | – | inactive
CC(C)=CCC/C(C)=C/CC/C(C)=C/CCC(=O)OC/C=C(\C)CCC=C(C)C | inactive | inactive | inactive | – | inactive | inactive | inactive | inactive | inactive | inactive
CC(CCC(=O)O)C(=O)O (stereo not given) | inactive | inactive | inactive | – | inactive | – | – | inactive | – | inactive
CC1CC(C)C(=O)C1=O (stereo not given) | inactive | inactive | inactive | – | inactive | – | – | inactive | – | inactive
O=c1cc(-c2ccccc2)oc2cc(O)cc(O)c12 | 54.5 µM (active) | 54.5 µM (active) | inactive | – | inactive | – | – | – | – | inactive
CCC(OCCCOC)OC(C)=O (stereo not given) | inactive | inactive | inactive | – | inactive | – | – | inactive | – | inactive
CCOC(=O)c1ccc(C#Cc2ccc3c(c2)C(C)(C)CCS3)nc1 | inactive | inactive | inactive | – | inactive | – | – | – | – | inactive
O=C1c2ccccc2C(=O)C1c1nc2ccccc2c(Br)c1O | inactive | inactive | inactive | – | inactive | inactive | – | inactive | inactive | inactive
Cc1ccc(OC(=O)c2ccccc2O)cc1 | inactive | inactive | inactive | – | inactive | – | – | inactive | – | inactive
CC(=O)Nc1ccc(C)cc1C | inactive | inactive | inactive | – | inactive | – | – | inactive | – | inactive
Cc1cccc(N(C)C(=S)Oc2ccc3c(c2)CCC3)c1 | inactive | inactive | inactive | – | inactive | inactive | – | inactive | inactive | –
Clc1cc(Cl)nc(Cl)n1 | inactive | inactive | inactive | – | inactive | – | – | inactive | – | inactive
CC/C=C1/OC(=O)c2ccccc21 | inactive | inactive | inactive | – | inactive | – | – | inactive | – | inactive
CC(C)(O)c1ccc(CNC(=O)c2cccnc2Oc2ccc3nonc3c2)cc1 | inactive | inactive | inactive | – | inactive | – | inactive | inactive | inactive | inactive
NC(=O)c1ccncc1 | inactive | inactive | inactive | – | inactive | – | – | inactive | – | inactive
CO/N=C(/C(=O)N[C@@H]1C(=O)N2C(C(=O)O)=C(COC(N)=O)CS[C@H]12)c1ccco1 | inactive | inactive | inactive | – | inactive | – | – | inactive | – | inactive
